Bioassay records: PubChem, National Center for Advancing Translational Sciences (NCATS)
In the library only some 1.8% were active in any assay of this set; here they are far more common.
Imprint erasure: qHTS Assay for Compounds that Induce Erasure of Genomic Imprints; mouse ES Peg3-LacZ reporter, beta-gal luminescence, 40 h; 110,000 compounds, 0.02% hits; Potency, µM (highest dose often 60.7 µM), actives largely listed as activators
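Readout: BetaGlo luminescence (5 min, room temp) for LacZ from the normally silent maternal Peg3 allele in female Peg3LacZ-Neo ES cells. Cells 300/well, 40 h, 37C, 5% CO2. Data normalized per plate to negative controls.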
IkB signaling: IkB Signaling. Potency, µM (top dose mostly 57.1 µM). 110,000 compounds, 0.04% hits. ABC-DLBCL IkBa-CBG/CBR dual luciferase ratio, 4 h; response scale: scaled: untreated 0%, proteasome inhibitor 100%; active means well fitted curve in the direction sought with a large enough effect in the signal ratio, not every such curve was filed as active; inconclusive means small, poorly fitted or top-dose-only effect, or a change in a side signal; the % refers to the signal ratio;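 further: the direction sought is a rising ratio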
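Curves were fitted separately to fusion (green), unfused (red) and ratio luminescence, then classed by r2, magnitude and activity. Cells: OCI-Ly3, 4 h compound plus doxycycline at 37C; 10 uM MG-132 defined full response.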
p53ts 32C tox: qHTS Screen for Compounds that Selectively Target Cancer Cells with p53 Mutations: Cytotoxicity of p53ts Cells at the Permissive Temperature | H1299-p53A138V at 32C, ATP luminescence viability, 24 h | Potency, µM (doses to about 46.1 µM), most hits filed as cytotoxic | 130,000 compounds, 0.93% hits; further: nearly all actives have a fitted effect of over 55% in size
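Cells: H1299 p53ts (A138V), 600/well, pre-incubated 16–30 h at 37C. Cpd up to 46 uM, 24 h, 32C. Readout: ATPlite luminescence, 20 min RT. Normalization: DMSO vs tamoxifen 100 uM. AC50 by Hill equation.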
p53ts 39C tox: qHTS Screen for Compounds that Selectively Target Cancer Cells with p53 Mutations: Cytotoxicity of p53ts Cells at the Nonpermissive Temperature | H1299-p53A138V viability at 39C, ATP luminescence, 24 h | Potency, µM (doses to about 46.1 µM), usual class: cytotoxic | 130,000 compounds, 1.5% hits | AID 902, 2007; further: nearly all actives have a fitted effect of over 55% in size
Numbers stand for hits; . = inactive; ? = inconclusive; / = not tested or not shown; ! = not confirmed by another sample; [ ] = another dose, or the depositor's remark. Unless noted, the call rests on the fitted dose curve; in most records, active means well fitted curve in the direction sought with a large enough effect; inconclusive means small, poorly fitted or top-dose-only effect, or another doubt; inactive means no such curve, though single readings can be large; an effect the other way counts as inactive or inconclusive.

SMILES	Imprint erasure	IkB signaling	p53ts 32C tox	p53ts 39C tox
Cc1ccc(S(=O)(=O)N(CC(=O)O)c2ccc(Cl)cc2)cc1	/	/	.	.
Cc1cccc(OCC(=O)Nc2ccc(-c3nc4cc(C)ccc4o3)c(O)c2)c1	.[10.9 µM]	.	.	10µM
O=C(Nc1ccccc1)Nc1ccccc1	.	.	?	?
Cc1ccc2nc(/C(C#N)=C/c3ccc(-c4ccc(F)cc4F)o3)[nH]c2c1	.[10.9 µM]	?	6.3µM	5µM
O=C(Nc1ccc(Cl)cn1)c1cc2ccccc2o1	.	?	13µM	?
O=C(/C=C\c1ccc(O)cc1)c1ccc(O)cc1O	/	.	.	.
COc1ccc(OC)c(N(C)S(=O)(=O)c2ccc3c(c2)NC(=O)CC(=O)N3)c1	.[10.9 µM]	?	.	.
O=C(O)c1ccc(Nc2nc3ccccc3c3nncn23)cc1	?	?	.	.
[O-][N+]1=c2ccc(Nc3ccccc3)cc2=NC12CCCCC2	.	?	5.01µM	20µM
C=C[C@@]1(C)C=C2CC[C@@H]3[C@](C)(CCC[C@@]3(C)C(=O)O)[C@H]2CC1	/	.[11.4 µM]	/	/
COc1ccc2c(c1)CC(NC(=O)Nc1cc(Cl)ccc1OC)CO2 (stereo not drawn)	.[10.9 µM]	?	.	.
Cc1ccc(-c2nc(-c3ccccc3)no2)c(Cl)c1	.	?	5µM	7.9µM
CCOc1ccc(-c2nc3cc(NC(=O)COc4cccc(C)c4)ccc3o2)cc1	.[10.9 µM]	.	.	.
O=C(Nc1cccc2ncccc12)c1cc2ccccc2o1	.	?	.	.
CCOc1ccc(NC(=O)c2ccco2)cc1	.	.	10µM	10µM
CC(=O)Nc1nonc1NC(C)=O	.	.	.	.
COc1cccc(OCC(=O)Nc2nnc3n2CCS3)c1	.[10.9 µM]	.	.	.
CCOc1ccc2nc(N3CCCC(C(=O)NCCCN4CCOCC4)C3)sc2c1 (stereo not drawn)	.	.	10µM	.
CCOc1ccccc1NC(=O)CSc1nc2cc(OC)c(OC)cc2c2nc(CCn3c(C)nc4ccccc43)nn12	.[10.9 µM]	.	?	5.01µM
CN(C)S(=O)(=O)c1ccc(Nc2ccc(O)c3c2C(=O)c2c([N+](=O)[O-])ccc(O)c2C3=O)cc1	?	.[11.4 µM]	.[9.22 µM]	.[9.22 µM]
Cc1ccc(NC(=O)C(=O)NCC(c2cccnc2)N2CCOCC2)cc1Cl (stereo not drawn)	.[10.9 µM]	?	?	20µM
Cc1cccc(NC(=O)c2sc3nc4c(cc3c2N)CCCCCC4)c1C	.[10.9 µM]	2.5µM	.	.
CN(C)CCCN1c2ccccc2CCc2ccc(Cl)cc21	.	?	.	20µM!
COc1cc(OC)cc(C(=O)Nc2ccc3nc4c(c(Nc5ccc(OC)c(OC)c5)c3c2)CCCC4)c1	?	.	?	?
CCOC(=O)c1ccc(NC(=O)c2cc(=O)c3ccc(C)c(C)c3o2)cc1	.[10.9 µM]	.	?	20µM
SMILES	Imprint erasure	IkB signaling	p53ts 32C tox	p53ts 39C tox
CCN(CC)CCCNC(=O)c1nn(C)c2c1CSc1ccccc1-2	.[10.9 µM]	?	?	20µM
O=c1ccn([C@H]2O[C@H](CO)[C@@H](O)[C@@H]2O)c(=O)[nH]1	/	.[11.4 µM]	/	/
COc1ccc(-c2cc(C(=O)OCC(=O)N3CCCC3)c3ccccc3n2)cc1	.	?	13µM	6.3µM
CCOc1cccc2c1OC(c1cc(OC)c(OC)c(OC)c1)N1N=C(c3ccc(C)o3)CC21 (stereo not drawn)	/	/	11µM	?
CCCCN(CC)CCNC(=O)c1cc2c(-c3ccc(Cl)cc3)nn(C)c2s1	.[10.9 µM]	?	.	16µM
Cc1cc(C(=O)Cn2nnc3ccccc3c2=O)c(C)n1Cc1cccs1	.	?	15.8µM	12.6µM
COC(=O)Cn1c(CN2CCc3ccccc3C2)nc2c1c(=O)n(C)c(=O)n2C	.	.	5.01µM	?
Cc1ccc(/C=c2/sc3n(c2=O)CCCN=3)o1	/	/	.	.
CCCS(=O)(=O)c1ncc(Cl)c(C(=O)N2CCN(c3ccc(OC)cc3)CC2)n1	.[10.9 µM]	?	?	12.6µM
Cc1ccc(C)c(Nc2nn3c(=O)c4ccc(C(=O)NCCC5=CCCCC5)cc4nc3s2)c1	.[10.9 µM]	.	?	.
